Inconclusive results are not listed. The source made the active and inactive calls. Unless noted, the call rests on the fitted dose curve; in most records, active means well fitted curve in the direction sought with a large enough effect in the repeat runs; inconclusive means weak or mixed curves; inactive means no such curve, though single readings can be large; an effect the other way counts as inactive or inconclusive.
Legend:
[1] = qHTS assay to identify small molecule agonists of the constitutive androstane receptor (CAR) signaling pathway - cell viability counter screen (AID 1224836); further: series mostly up to about 92 µM; nearly all actives have a fitted effect of over 45% in size
How it was run: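 Compound titrations (15 concentrations) went onto HepG2-CYP2B6-hCAR cells 4 h after seeding, alongside PK11195 at a final 0.75 uM; a 23 h, 37 C/5% CO2 incubation preceded CellTiter-Fluor viability measurement.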

[2] = qHTS assay to identify small molecule antagonists of the constitutive androstane receptor (CAR) signaling pathway - cell viability counter screen (AID 1224837); further: nearly all actives have a fitted effect of over 45% in size; further: potency means the concentration at half of the fitted maximal effect; on activity change, negative = cytotoxicity: series mostly up to about 92 µM
How it was run: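 Using CellTiter-Fluor, viability is scored in HepG2 cells stably carrying hCAR and a 2.2kb CYP2B6 reporter after 23 hr compound exposure across 15 concentrations, with CITCO present at 50 nM.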

[3] = molecular target: Nuclear receptor subfamily 1 group I member 3 (Homo sapiens) (UniProt Q14994); experiment: qHTS assay to identify small molecule antagonists of the constitutive androstane receptor (CAR) signaling pathway (AID 1224838);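 further: HepG2 cells stably expressing hCAR with CYP2B6 luciferase reporter stimulated by CITCO; nearly all actives have a fitted effect of over 40% in size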; further: potency means the concentration at half of the fitted maximal effect
Sequence of Nuclear receptor subfamily 1 group I member 3 (Homo sapiens) (Q14994 whole entry, looked up): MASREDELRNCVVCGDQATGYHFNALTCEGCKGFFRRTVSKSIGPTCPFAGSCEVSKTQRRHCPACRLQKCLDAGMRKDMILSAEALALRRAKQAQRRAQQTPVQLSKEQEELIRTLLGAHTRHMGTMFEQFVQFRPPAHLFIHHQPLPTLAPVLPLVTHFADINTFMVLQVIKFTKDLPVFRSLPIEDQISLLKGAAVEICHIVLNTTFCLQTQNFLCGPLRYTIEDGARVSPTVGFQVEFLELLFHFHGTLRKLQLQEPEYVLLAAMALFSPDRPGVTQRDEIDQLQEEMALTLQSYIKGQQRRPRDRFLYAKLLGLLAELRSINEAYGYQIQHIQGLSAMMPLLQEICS
How it was run: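 Reporter luminescence was quantified after 24 h exposure of hCAR/CYP2B6-2.2kb double-stable HepG2 cells to compounds at 15 concentrations in the presence of 50 nM CITCO final.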

[4] = molecular target: Nuclear receptor subfamily 1 group I member 3 (Homo sapiens) (UniProt Q14994); experiment: qHTS assay to identify small molecule agonists of the constitutive androstane receptor (CAR) signaling pathway (AID 1224839); further: nearly all actives have a fitted effect of over 15% in size; further: potency means the concentration at half of the fitted maximal effect;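 on activation: HepG2 cells stably carrying human CAR and a CYP2B6 luciferase reporter; series mostly up to about 92 µM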
How it was run: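 In this screen, CAR-driven CYP2B6 promoter activity is measured by luminescence in HepG2-CYP2B6-hCAR cells after 24 h with test compounds and 0.75 uM PK11195 (final concentration).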

[5] = qHTS assay to identify small molecule antagonists of the estrogen related receptor signaling pathway with the pleiotropic PPARgamma coactivator (PGC) from Tox21 10K library - cell viability counter screen (AID 1224840; active means well fitted cell-killing curve with a large enough effect in the repeat runs, not every such curve was filed as active; further: nearly all actives have a fitted effect of over 40% in size)
How it was run: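 Here the PGC/ERR cells serve as a cytotoxicity control: they are exposed to compounds for 17.5 hours at 37 C, and live-cell signal is quantified using CellTiter-Fluor fluorescence.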

[6] = molecular target: Thyrotropin receptor (Homo sapiens) (UniProt P16473); experiment: qHTS assay to identify small molecule agonists of the thyroid stimulating hormone receptor (TSHR) signaling pathway (AID 1224843; calls by dose curve; further: nearly all actives have a fitted effect of over 45% in size)
Sequence of Thyrotropin receptor (Homo sapiens) (P16473 whole entry, looked up): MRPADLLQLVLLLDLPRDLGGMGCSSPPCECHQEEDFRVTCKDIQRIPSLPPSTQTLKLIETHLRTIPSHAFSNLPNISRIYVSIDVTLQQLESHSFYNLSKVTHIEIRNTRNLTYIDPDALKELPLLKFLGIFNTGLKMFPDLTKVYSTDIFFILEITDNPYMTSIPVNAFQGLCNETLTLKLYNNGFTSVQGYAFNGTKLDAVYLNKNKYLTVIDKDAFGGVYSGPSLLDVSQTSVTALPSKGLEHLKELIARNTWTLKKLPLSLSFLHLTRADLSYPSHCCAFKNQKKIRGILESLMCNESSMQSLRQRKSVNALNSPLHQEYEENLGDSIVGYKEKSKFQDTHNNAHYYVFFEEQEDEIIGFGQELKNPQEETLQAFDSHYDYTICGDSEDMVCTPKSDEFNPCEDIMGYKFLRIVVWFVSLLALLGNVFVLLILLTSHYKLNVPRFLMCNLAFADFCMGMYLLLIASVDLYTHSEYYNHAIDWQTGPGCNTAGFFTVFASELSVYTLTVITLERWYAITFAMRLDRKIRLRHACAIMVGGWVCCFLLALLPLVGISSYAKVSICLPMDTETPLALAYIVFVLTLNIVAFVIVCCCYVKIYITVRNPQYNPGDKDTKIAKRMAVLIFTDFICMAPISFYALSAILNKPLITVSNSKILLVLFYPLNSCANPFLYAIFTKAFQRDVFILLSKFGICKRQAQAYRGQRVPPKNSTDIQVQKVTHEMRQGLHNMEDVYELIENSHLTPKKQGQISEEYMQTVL
How it was run: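 Steps: seed 800 TSHR-HEK293 cells per well; add test compound and hold 30 min at ambient temperature; dispense cAMP-d2 then anti-cAMP cryptate; incubate 1 h at ambient; measure fluorescence intensity.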

[7] = qHTS assay to identify small molecule agonists of the hypoxia (HIF-1) signaling pathway - cell viability counter screen (AID 1224844; calls by dose curve; further: nearly all actives have a fitted effect of over 50% in size; further: potency means the concentration at half of the fitted maximal effect)
How it was run: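 Multiplexed with the HRE beta-lactamase assay, this viability read used CellTiter-Glo luminescence (30 min, RT) on HRE-bla ME-180 cells treated 17 hrs with compounds in 0.5% dialyzed FBS medium.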

[8] = molecular target: Luciferin 4-monooxygenase (Photinus pyralis) (UniProt P08659); experiment: qHTS assay to identify small molecule inhibitors of firefly luciferase (AID 1224835); further: series mostly up to about 120 µM; nearly all actives have a fitted effect of over 25% in size
Sequence of Luciferin 4-monooxygenase (Photinus pyralis) (P08659 whole entry, looked up): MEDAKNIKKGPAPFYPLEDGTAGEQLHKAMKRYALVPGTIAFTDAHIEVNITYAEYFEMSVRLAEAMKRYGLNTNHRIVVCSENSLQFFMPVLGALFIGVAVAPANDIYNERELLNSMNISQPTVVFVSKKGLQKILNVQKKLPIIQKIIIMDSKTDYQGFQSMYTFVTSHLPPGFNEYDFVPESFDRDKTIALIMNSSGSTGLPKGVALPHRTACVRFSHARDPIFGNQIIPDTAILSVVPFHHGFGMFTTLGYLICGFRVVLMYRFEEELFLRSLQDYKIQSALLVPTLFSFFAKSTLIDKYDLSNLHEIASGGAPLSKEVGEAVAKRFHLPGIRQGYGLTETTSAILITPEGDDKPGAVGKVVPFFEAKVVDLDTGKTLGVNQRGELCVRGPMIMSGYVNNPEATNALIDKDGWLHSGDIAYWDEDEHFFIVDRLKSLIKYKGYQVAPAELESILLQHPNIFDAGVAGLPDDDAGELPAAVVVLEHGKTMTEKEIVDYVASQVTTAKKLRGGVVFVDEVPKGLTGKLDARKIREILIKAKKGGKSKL
How it was run: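 Biochemical qHTS: compounds run as interplate titrations against purified firefly enzyme, with D-luciferin and ATP each at its KM concentration. Light output recorded by CCD imaging.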

[9] = qHTS assay to identify small molecule agonists of the estrogen related receptor signaling pathway with the pleiotropic PPARgamma coactivator (PGC) from Tox21 10K library (AID 1224842); further: nearly all actives have a fitted effect of over 15% in size; further: potency means the concentration at half of the fitted maximal effect
How it was run: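 PGC/ERR reporter cell line, 2,000 cells per well, incubated 6 h at 37 C before 23 nL compound in DMSO was added. After 18 h at 37 C, One-Glo luminescence read following 30 min at room temperature.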

[10] = qHTS assay to identify small molecule antagonists of the estrogen related receptor signaling pathway with the pleiotropic PPARgamma coactivator (PGC) from Tox21 10K library (AID 1224841; call rule not given here; further: series mostly up to about 92 µM; actives are mostly falling curves and most rising ones were filed inactive; nearly all actives have a fitted effect of over 50% in size)
How it was run: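 Each well held 2,000 PGC/ERR cells, pre-incubated six hours (37 C, 5% CO2). Test substances in DMSO were added by pin tool and left for 18 h at 37 C before luciferase detection by One-Glo.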
On the % scale 0 is the no-effect control and ±100 the full control effect.

FC(F)(F)C(F)(F)C(F)(F)C(F)(F)C(F)(F)C(F)(F)CCI
inactive: Potency [1] | Potency [2] | Potency [3] | Potency [4] | Potency [5] | Potency [6] | Potency [7]

CCCCOC(O)CC (configuration not stated)
inactive: Potency [8] | Potency [1] | Potency [6] | Potency [7]

CCc1nn(C2CCCCC2)c2cc(C3(C#N)CCC(C(=O)O)CC3)ccc12 (configuration not stated)
inactive: Potency [8] | Potency [3] | Potency [4] | Potency [9] | Potency [6] | Potency [7]

CC[C@]12CCCN3CCc4c(n(c5ccccc45)C(=O)C1)[C@@H]32
inactive: Potency [8] | Potency [5] | Potency [10] | Potency [9] | Potency [6]

CCCCCC/C=C/C=O
inactive: Potency [1] | Potency [2] | Potency [3] | Potency [4] | Potency [5] | Potency [10] | Potency [9] | Potency [7]

c1ccc(OCc2ccc(CCCN3CCOCC3)cc2)cc1
inactive: Potency [1] | Potency [2] | Potency [3] | Potency [5] | Potency [10] | Potency [9] | Potency [6] | Potency [7]
active: Potency [4] 29.8 µM

N#Cc1cc2ccccc2c2ccccc12
active: Potency [4] 27.4 µM
inactive: Potency [1] | Potency [2] | Potency [3] | Potency [5] | Potency [7]

CCCCCCCCCCCCCCCBr
inactive: Potency [8] | Potency [1] | Potency [5] | Potency [6] | Potency [7]

CNS(=O)(=O)Cc1ccc2[nH]cc(CCN(C)C)c2c1
inactive: Potency [1] | Potency [2] | Potency [3] | Potency [4] | Potency [5] | Potency [7]

CCCCCc1ccc(N)cc1
inactive: Potency [1] | Potency [2] | Potency [3] | Potency [4] | Potency [5] | Potency [6]

Cc1ccccn1
inactive: Potency [1] | Potency [2] | Potency [3] | Potency [4] | Potency [5] | Potency [10] | Potency [9] | Potency [7]

CN(C)CCCNCCCN
inactive: Potency [1] | Potency [2] | Potency [3] | Potency [4] | Potency [5] | Potency [6]

Oc1ccc(Sc2ccc(O)cc2)cc1
inactive: Potency [1] | Potency [2] | Potency [3] | Potency [5] | Potency [7]
active: Potency [4] 57.2 µM

CCCC(=O)OCC
inactive: Potency [1] | Potency [2] | Potency [3] | Potency [4] | Potency [5] | Potency [6] | Potency [7]

CCN(CC)C(C)=O
inactive: Potency [1] | Potency [3] | Potency [4] | Potency [5] | Potency [10] | Potency [6]

CCN(CC)CCOc1ccc2c(c1)C(=O)c1cc(OCCN(CC)CC)ccc1-2
inactive: Potency [10] | Potency [7]
active: Potency [2] 23.7 µM

CN1CCN(C2=Nc3ccccc3Sc3ccc(Cl)cc32)CC1
inactive: Potency [1] | Potency [3] | Potency [4] | Potency [5] | Potency [10] | Potency [6] | Potency [7]

CCCCCCCCN(C)C
inactive: Potency [1] | Potency [2] | Potency [10] | Potency [6] | Potency [7]

CC1(C)[C@H]2CC[C@]1(C)[C@H](O)C2
inactive: Potency [1] | Potency [2] | Potency [3] | Potency [6] | Potency [7]

CC(C(=O)O)c1ccc(-c2ccccc2)c(F)c1 (configuration not stated)
inactive: Potency [1] | Potency [3] | Potency [4] | Potency [5] | Potency [7]

Nc1ccc(C(=O)Nc2ccccc2N)cc1
inactive: Potency [1] | Potency [4] | Potency [5] | Potency [6]
active: Potency [9] 11.9 µM | Potency [7] 12 µM

CN(C)CC/C=C1\c2ccccc2COc2ccccc21
inactive: Potency [1] | Potency [3] | Potency [4] | Potency [6] | Potency [7]

CCCOc1ccc2nc(NC(=O)OC)[nH]c2c1
inactive: Potency [1] | Potency [2] | Potency [4] | Potency [5] | Potency [6]

CCCCCCCCCO
inactive: Potency [1] | Potency [3] | Potency [4] | Potency [5] | Potency [10] | Potency [6] | Potency [7]

CC(Cc1cccc(C(F)(F)F)c1)NCCOC(=O)c1ccccc1 (configuration not stated)
inactive: Potency [1] | Potency [2] | Potency [3] | Potency [4] | Potency [6]

CCC(C)N(C)C(=O)c1cc2ccccc2c(-c2ccccc2Cl)n1 (configuration not stated)
inactive: Potency [1] | Potency [2] | Potency [5] | Potency [7]

C=Cc1c(C)c2cc3[nH]c(cc4nc(cc5nc(cc1[nH]2)C(C)=C5CCC(=O)O)C(CCC(=O)O)=C4C)c(C)c3C=C
inactive: Potency [3] | Potency [4] | Potency [5] | Potency [10]
active: Potency [7] 19 µM

CC1=CC(=O)/C(=C(/C)O)C(=O)O1
inactive: Potency [1] | Potency [3] | Potency [4] | Potency [5] | Potency [6] | Potency [7]

CC(C)(C)c1cc(CCC(=O)OCC(COC(=O)CCc2cc(C(C)(C)C)c(O)c(C(C)(C)C)c2)(COC(=O)CCc2cc(C(C)(C)C)c(O)c(C(C)(C)C)c2)COC(=O)CCc2cc(C(C)(C)C)c(O)c(C(C)(C)C)c2)cc(C(C)(C)C)c1O
inactive: Potency [1] | Potency [2] | Potency [3] | Potency [4] | Potency [6] | Potency [7]

CC(=O)c1ccc2c(c1)[C@H](NC(=O)c1ccc(F)cc1)[C@@H](O)C(C)(C)O2
inactive: Potency [1] | Potency [3] | Potency [4] | Potency [5] | Potency [6]

O=C(c1ccc(O)cc1)c1ccc(O)cc1
inactive: Potency [1] | Potency [3] | Potency [5] | Potency [10] | Potency [6] | Potency [7]

O=C(c1ccccc1)c1ccc2n1CCC2C(=O)O (configuration not stated)
inactive: Potency [1] | Potency [2] | Potency [3] | Potency [5] | Potency [7]

O=C1Nc2cc(Cl)ccc2Oc2ccccc21
inactive: Potency [1] | Potency [2] | Potency [3] | Potency [5] | Potency [6] | Potency [7]

CCCCCOC(=O)c1ccc(O)cc1
inactive: Potency [1] | Potency [2] | Potency [3] | Potency [10] | Potency [6]
active: Potency [4] 55.1 µM | Potency [9] 27.6 µM

O=S1(=O)N=C(O)c2ccccc21
inactive: Potency [1] | Potency [2] | Potency [5] | Potency [6]

CCCCCCc1ccc(N)cc1
inactive: Potency [1] | Potency [2] | Potency [3] | Potency [4] | Potency [10] | Potency [9] | Potency [6] | Potency [7]

Cc1ccccc1N=Nc1ccc(N=Nc2c(O)ccc3ccccc23)c(C)c1
inactive: Potency [1] | Potency [2] | Potency [3] | Potency [5] | Potency [10] | Potency [9] | Potency [6] | Potency [7]

C[Si](C)O[Si](C)(C)O[Si](C)(C)O[Si](C)C
inactive: Potency [1] | Potency [2] | Potency [5] | Potency [6] | Potency [7]

CC(C)c1ccccc1C(C)C
inactive: Potency [1] | Potency [2] | Potency [7]

Cc1cc(O)ccc1N
inactive: Potency [4] | Potency [10] | Potency [6]
active: Potency [3] 3.08 µM

O=C=NC1CCC(CC2CCC(N=C=O)CC2)CC1 (configuration not stated)
inactive: Potency [1] | Potency [2] | Potency [3] | Potency [4] | Potency [6] | Potency [7]

CCN(CCO)CCCC(C)Nc1ccnc2cc(Cl)ccc12 (configuration not stated)
inactive: viability change, negative = cytotoxic [1] -11% [at 8.39 µM] | activity change, negative = cytotoxicity [2] -10.3% [at 8.39 µM] | viability change, negative = cytotoxic [5] 1.55% [at 8.39 µM] | activation [6] -1.08% [at 8.39 µM] | activity change, negative = cytotoxicity [7] 2.32% [at 6.97 µM]

COCCO
inactive: Potency [1] | Potency [2] | Potency [3] | Potency [4] | Potency [7]

CCN(CC)CCNC(C(=O)OCCC(C)C)c1ccccc1 (configuration not stated)
inactive: Potency [1] | Potency [2] | Potency [4] | Potency [5] | Potency [10] | Potency [6]

Cn1c(NCCN(CCO)CCCc2ccc([N+](=O)[O-])cc2)cc(=O)n(C)c1=O
inactive: Potency [1] | Potency [5] | Potency [10] | Potency [9] | Potency [6] | Potency [7]

O=C(CCN1CCN2CCCC2C1)N1c2ccccc2Sc2ccc(Cl)cc21 (configuration not stated)
inactive: viability change, negative = cytotoxic [1] -17% [at 19 µM] | activity change, negative = cytotoxicity [2] -18.2% [at 19 µM] | viability change, negative = cytotoxic [5] -1.3% [at 19 µM] | activity, negative = inhibition [10] -25.1% [at 19 µM] | activation [9] -6.92% [at 19 µM] | activation [6] -2.43% [at 19 µM] | activity change, negative = cytotoxicity [7] 1.19% [at 15.8 µM]

O=C(O)Cc1cc(I)c(Oc2ccc(O)c(I)c2)c(I)c1
inactive: Potency [1] | Potency [2] | Potency [3] | Potency [5] | Potency [6]

OC(CCN1CCCCC1)(c1ccccc1)C1CCCCC1 (configuration not stated)
inactive: Potency [1] | Potency [4] | Potency [5] | Potency [10]

CC1(C)CCC(C)(C)c2cc(NC(=O)c3ccc(C(=O)O)cc3)ccc21
inactive: Potency [1] | Potency [2] | Potency [4] | Potency [5] | Potency [6]

CCCCCCCCCCCCCCCCCBr
inactive: viability change, negative = cytotoxic [1] -1.41% [at 19 µM] | activity change, negative = cytotoxicity [2] 0.897% [at 19 µM] | viability change, negative = cytotoxic [5] 2.64% [at 19 µM]

NCCCOCCOCCOCCCN
active: Potency [7] 15.5 µM
inactive: Potency [1] | Potency [3] | Potency [4] | Potency [5] | Potency [6]

CN(C)CCCOc1nn(Cc2ccccc2)c2ccccc12
inactive: Potency [3] | Potency [10] | Potency [6] | Potency [7]

C[C@@H](C1=C(CCN(C)C)Cc2ccccc21)c1ccccn1
inactive: Potency [1] | Potency [5] | Potency [6] | Potency [7]

O=C(O)c1cn(C2CC2)c2cc(Cl)c(F)cc2c1=O
inactive: Potency [1] | Potency [2] | Potency [4] | Potency [5] | Potency [6] | Potency [7]

Source: PubChem BioAssay (Tox21)
